Active and inactive are the calls of the source. Rule for the calls: active = hit-call score of the fitted dose curve at least 0.9, where 1 is the maximum; inactive = score below 0.9.

A short description of the assay: Tanguay_ZF_120hpf_MO24: Oregon State University Tanguay Lab 24 Hour Post-fertilization zebrafish Assay for Mortality (AID 2284389). The method, then:
Tanguay_ZF_120hpf is a whole embryo, multiplexed endpoint assay using zebrafish larvae exposed for 120 hours post fertilization on a 96-well plate.Tanguay_ZF_120hpf_MO24 is one of one assay component(s) measured or calculated from the Tanguay_ZF_120hpf assay. It is designed to make measurements of zebrafish development as detected with brightfield microscopy of developing zebrafish embryos.Data from the assay component Tanguay_ZF_120hpf_MO24 was analyzed into 1 assay endpoints. This assay endpoint, Tanguay_ZF_120hpf_MO24, was analyzed in the positive analysis fitting direction relative to DMSO as the negative control and baseline of activity. Using a type of viability reporter, gain-of-signal activity can be used to understand changes in developmentals as they relate to the whole embryo. To generalize the intended target to other relatable targets, this assay endpoint is annotated to the zebrafish development intended target family, where the subfamily is embryonic mortality.
Zebrafish husbandry: Tropical 5D wild-type adult zebrafish were housed in at an approximate density of 1000 per 100 gallon tank at the Sinnhuber Aquatic Research Laboratory, Oregon State University, Corvallis, OR. Each tank was kept at standard laboratory conditions of 28C on a 14-h light/10-h dark photoperiod in fish water consisting of reverse osmosis water supplemented with a commercially available salt (Instant Ocean). Spawning funnels were placed into the tanks the night prior, and embryos were collected and staged. To increase bioavailability, the chorion was enzymatically removed using pronase (63.6mg/ml, >/= 3.5U/mg, Sigma-Aldrich: P5147) at 4 hours post fertilization (hpf) using a custom automated dechorionator.Chemical exposures: Six hpf dechorionated embryos were placed 1 embryo per well in a 96-well plate prefilled with 90 ul of EM using automated embryo placement systems (AEPS). Ten microliters of each row of dilution plate 2 was added to 2 exposure plates. The final DMSO concentration used was 0.64% (vol/vol). Thirty-two embryos were also exposed to 5uM trimethyltin chloride (positive control). Plates were sealed to prevent evaporation and foil covered to reduce light exposure and kept in a 28C incubator. Embryos were statically exposed until 120 hpf. At 24 hpf, embryos were assessed for photomotor response using a custom photomotor response analysis tool (PRAT) and for developmental toxicity endpoints (MO24: mortality at 24 hpf, DP: developmental progression, SM: spontaneous movement, and NC: notochord distortion). At 120 hpf, locomotor activity was measured using Viewpoint Zebralab and assessed for 13 endpoints. Zebrafish acquisition and analysis program (ZAAP), a custom program designed to inventory, acquire, and manage zebrafish data, was used to collect developmental endpoints as either present or absent (i.e., binary responses were recorded). If mortality occurred for an embryo (at either 24 or 120 hpf), the non-mortality endpoints were not measured.
Regarding `OCC(F)(F)OC(F)(F)C(F)(F)OC(F)(F)C(F)(F)OC(F)(F)F`, the molecule was called inactive.

Turning to `NC(=O)C(F)(F)C(F)(F)F`, the result was inactive.

In the case of `O=S(=O)(F)C(F)(F)C(F)(F)C(F)(F)C(F)(F)C(F)(F)C(F)(F)C(F)(F)C(F)(F)F`, the result was inactive.

For the molecule `C=CC(=O)OCC(F)(F)C(F)F`, the call was inactive.

On to `O=C(O)C=CC(F)(C(F)(F)F)C(F)(F)F`, for which the outcome was inactive.

On to `O=C(O)C(F)(OC(F)(F)C(F)(F)C(F)(F)F)C(F)(F)F` (centres undefined), for which the molecule was called inactive.

As for `FC(F)(F)C(F)(C(F)(F)F)C(F)(F)C(F)(F)CC1CO1` (centres undefined), the call was inactive.

One may read the AC50 as the midpoint of the concentration-response curve, whichever way the signal moves. In the case of `COC(=O)C(F)(F)C(F)(F)OC(F)(C(F)(F)F)C(F)(F)OC(F)=C(F)F` (centres undefined), the AC50 was 21.4 µM (active).

Take `OCC(F)(F)OC(F)(F)C(F)(F)OC(F)(F)C(F)(F)OC(F)(F)CO`: the AC50 is 64.9 µM (active).

As for `OCC(F)(F)OC(F)(F)C(F)(F)OC(F)(F)CO`, the outcome was inactive.

As to `CC(O)C(F)(F)C(F)(F)F` (centres undefined), the outcome was inactive.

On to `O=C(O)C(F)(F)C(F)(F)C(=O)O`, for which the result was inactive.

As to `O=C(O)C(F)(F)OC(F)(F)C(F)(F)OC(F)(F)C(=O)O`, the outcome was inactive.

`O=C(O)C(F)(F)OC(F)(F)C(F)(F)OC(F)(F)F`: the molecule was classed as inactive.

The values are drawn from PubChem BioAssay (EPA / NIEHS).
